Bioassay records: PubChem, National Center for Advancing Translational Sciences (NCATS)
Cycloheximide cs – counter-screen for Shiga toxin inhibitors: cycloheximide protein synthesis inhibition | cell reporter, cycloheximide protein synthesis inhibition counterscreen | max response, % | 300,000 compounds, 12% hits | AID 2314; in the data active = max response mostly above about 13%, no sharp cut-off; inactive = mostly below about 14%; note: read at 38.3 µM for the half of the compounds with a filed dose; 0% is about no effect
Shiga inhibitor – inhibitors of Shiga toxin in Vero cells; Vero cells, Shiga toxin protein synthesis inhibition reporter; inhibition, % at 38.7 µM; 290,000 compounds, 9.2% hits; AID 2315; in the data active = inhibition mostly above about 28%, no sharp cut-off; inactive = mostly below about 43%; note: 0% is about no effect
NS1 function inh – influenza NS1 inhibition | Potency, µM (titrated, usually from 46.1 µM), inactives show top-dose activity, positive = more growth | 270,000 compounds, 0.4% hits | AID 2326; note: potency is the fitted concentration of half-maximal effect; actives are rising curves; nearly all actives have a fitted effect of over 50% in size
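In this qHTS, NS1 from influenza A is expressed in budding yeast, where it slows growth. Cells are switched from glucose to 2% galactose medium (pH 6.0, -URA), treated with compound, and growth recovery is read at OD600.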
SARS PLpro yeast – blocks SARS-CoV papain-like protease in a yeast assay | S. cerevisiae expressing SARS-CoV PLpro, growth rescue | Potency, µM (series often up to 32.9 µM), inactives show at the highest dose activity, positive = growth rescue, hits mostly activators | 330,000 compounds, 0.19% hits | AID 485353; note: potency is the fitted concentration of half-maximal effect; 0% is about no effect; nearly all actives have a fitted effect of over 55% in size
NS1 inh valid – validation of influenza NS1 protein function inhibitors | shares compounds with NS1 function inh | influenza NS1 function cell assay, 15-point titration | activity change, negative = inhibition, % at 32.9 µM | 1,400 tested, under 10 active; note: 0% is about no effect
Flu PR8 replic – reduces influenza A/PR/8/34 replication in MDCK cells; virus titer (log TCID50), log10 TCID50 at 5 µM; shares compounds with NS1 function inh; MDCK infected influenza A/PR/8/34, virus titer TCID50; hits give low values; 95 compounds, 30% hits; call rule not given here
An asterisk follows results filed as active; ? = inconclusive; nt = no result given; [ ] = remark or other dose. Sampled rows, rich in hits. Any-hit rate of the full collection: about 12%. Unless noted, calls come from the whole dose curve.

SMILES | Cycloheximide cs | Shiga inhibitor | NS1 function inh | SARS PLpro yeast | NS1 inh valid | others
CN(C)c1nc2c(Br)c(Br)c(Br)c(Br)c2[nH]1 | nt | nt | -17% | nt | nt
Cc1ccc(C)c(C(=O)COC(=O)Cn2c(C)csc2=O)c1 | 14 | 4 | -4% | -3% | nt
CCOc1ccc(C2=Nc3ccccc3C(c3ccc(N4CCOCC4)cc3)=NN2)cc1 | 46* | 163* | ? | -9% | 19 | Flu PR8 replic=7.5*
COc1ccc(-c2noc(CCC(=O)O)n2)cc1 | 4 | 13 | 3.5µM* | ? | -30
CC(=O)c1cccc(NC(=O)C2CCCC2)c1 | 2 | -18 | -4% | 2% | nt
CCCCC1=CC2=CC(=O)C(C)(OC(=O)CC)C(=O)C2=CN1CCOC (centres undefined) | -4 | -7 | ? | -3% | 8
COc1ccc2[nH]c(=O)c(CNc3cccc(C)c3)cc2c1 | 29* | 37 | 2.8µM* | 6% | 0
COc1ccc(C(C)=O)cc1CSc1nnc(-c2ccc(Cl)cc2)n1-c1ccccc1 | 9 | -25 | 1µM* | 6% | ?
COc1ccccc1NS(=O)(=O)c1ccc(C)c(NC(=O)c2ccc(S(=O)(=O)N3CCCCCC3)cc2)c1 | 1 | 9 | 20µM* | ? | 7
CN(C)c1ccc(NC(=O)Cn2cc3c(n2)CCCC3)cc1 | 56* | 72* | 10µM* | 0% | 17
Cc1nc2c(c(=O)n1CCC1=CCCCC1)c1nc3ccccc3nc1n2/N=C/c1ccco1 | 9 | 54 | 10µM* | -14% | -16
CN(C)c1ccc(/C=C/[N+](=O)[O-])cc1 | -1 | 8 | -52% | -59% | nt
O=C(NNC(=O)c1ccc([N+](=O)[O-])cc1)NC1CCCCC1 | 1 | -5 | 3% | 0% | nt
Cc1cc(C)c2nc(N3CCN(C)CC3)c(C#N)cc2c1 | 11 | -10 | 6.3µM* | -4% | -24
COc1ccc(CN2C[C@H](C)[C@@H](CC(=O)NCc3ccccc3)C2=O)cc1 | 1 | -1 | 17% | 0% | nt
NNC(=O)CN1C(c2ccccc2Br)=Nc2ccc(Br)cc2C1c1ccccc1 (centres undefined) | -3 | 1 | 4.5µM* | 16% | -2 | Flu PR8 replic=8.3
Cc1ccc(Sc2ncccc2[N+](=O)[O-])cc1 | 7 | 33 | 2% | 5% | nt
CCCCNc1c(N)n(CCCC)c(=O)[nH]c1=O | 0 | -16 | 4% | 6% | nt
CN1CCN(C(=S)NC(=O)c2ccc(C(C)(C)C)cc2)CC1 | -2 | -8 | -13% | 9% | nt
COc1ccc(S(=O)(=O)N2CCOCC2)cc1NC(=O)COc1ccc(C(C)=O)cc1OC | nt | nt | nt | -9% | nt
COCCNC(=O)c1onc(CS(=O)(=O)c2cc(C)cc(C)c2)c1C(=O)NCCOC | nt | nt | nt | -13% | nt
Cc1ccccc1NC(=O)CSc1nc(N)c(C#N)c(-c2cccs2)c1C#N | -3 | -13 | -28% | 0% | nt
CCOC(=O)CSc1nc(-c2ccccc2)ns1 | 20 | 38 | nt | 0% | nt
CCN1C(=O)/C(=C/c2ccc3c(c2)CCN3CCCCl)C(=O)NC1=S | 0 | 8 | -18% | -11% | nt
O=C(NC1CCCCC1)C(c1cccnc1)N(C(=O)c1csnn1)c1ccccc1 (centres undefined) | -3 | -10 | -1% | 0% | nt
SMILES | Cycloheximide cs | Shiga inhibitor | NS1 function inh | SARS PLpro yeast | NS1 inh valid | others
O=C1NN(c2ccc(Br)cc2)C(=O)/C1=C\c1ccc(O)cc1O | 14 | nt | 4µM* | -5% | -14
COc1ccc(N2CCN(C(CNC(=O)c3cccs3)c3ccco3)CC2)cc1 (centres undefined) | nt | nt | nt | -15% | nt
COc1cc(NC(=S)N2CCC(C(O)(c3ccccc3)c3ccccc3)CC2)cc(OC)c1 | 2 | -7 | 4.5µM* | 11% | 13
COc1ccc(C(CNC(=O)CSc2ccc(Br)cc2C)N2CCOCC2)cc1 (centres undefined) | nt | nt | nt | 4% | nt
COC(=O)c1cc(NC(=O)C2(S(=O)(=O)c3ccc(Cl)cc3)CC2)cc(C(=O)OC)c1 | 0 | 22 | 11µM* | 7% | 3
O=c1ccc2cc(S(=O)(=O)N3CCN(c4ccccc4F)CC3)ccc2o1 | -6 | -17 | -2% | -3% | nt
CC1(C)SC(=S)N(NC(=O)Nc2ccccc2)C1N(O)C(=O)Nc1cccc2ccccc12 (centres undefined) | 3 | 13 | 22µM* | 4% | 9
O=C(Cc1c[nH]c2ccccc12)Nc1nc2ccccc2[nH]1 | 26* | 74* | 11µM* | 0% | -1
Cc1cccc(OCc2nnc(SCC(=O)N3c4ccccc4CCc4ccccc43)o2)c1 | 3 | -8 | 13µM* | 0% | -20 | Flu PR8 replic=8.5
CC(CC(=O)OCC(=O)Nc1ccc2[nH]c(=O)[nH]c2c1)c1ccccc1 (centres undefined) | nt | nt | nt | -2% | nt
Cc1cc(-c2ccc(NC(=O)[C@@H]3CCCC[C@@H]3C(=O)O)c(C)c2)ccc1NC(=O)[C@@H]1CCCC[C@@H]1C(=O)O | 25 | 18 | 4µM* | 1% | ?
O=C(Nc1ccc(Oc2ccc(NC(=O)c3ccco3)c(NC(=O)c3ccco3)c2)cc1)c1ccco1 | 9 | 15 | 8.9µM* | -2% | 12 | Flu PR8 replic=7.7
O=S(=O)(c1ccc(F)cc1)N1CCN(c2nc(-c3ccc(F)cc3)nc3cc(Cl)ccc23)CC1 | 18 | 21 | nt | nt | nt
Cc1ccccc1C(=O)NNC(=S)NC(=O)c1ccc(Cl)cc1Cl | 1 | -7 | -257% | 5% | nt
O=C(NCc1ccccc1)C1=C[C@H](c2coc3ccccc3c2=O)C[C@H](OCCCCO)O1 | 1 | -12 | 1% | -2% | nt
COc1cc(-c2nnc(-c3ccccc3)o2)cc(OC)c1OC | 6 | 11 | -5% | -22% | nt
O/N=C/c1c[nH]c2ccccc12 | -1 | -3 | -5% | 8% | nt
COc1cccc(NC(=O)c2ccccc2N2C(=O)C3C4C=CC(C4)C3C2=O)c1 (centres undefined) | -1 | 4 | 10% | -2% | nt
Cc1cc(C)cc(NC(=O)CSc2nnc(-c3ccccc3C)o2)c1 | 36* | 43 | ? | 8% | -14
C#CCn1c(=NC(=O)c2cc(Cl)sc2Cl)sc2cc(S(N)(=O)=O)ccc21 | 13 | 36 | 10µM* | 12% | 17
CCOc1cc(N2CCOCC2)c(OCC)cc1NC(=O)Cc1cccc2ccccc12 | -2 | -5 | 13µM* | 17% | -3
O=C(O)c1ccccc1Sc1ncnc2sc3c(c12)CCC3 | -5 | -15 | -3% | 0% | nt
